Data from PubChem BioAssay (NCI).
“And” between values parts separate entries of the source, which are not always exact repeats. Equal entries are not always repeated. This is part of a sample that, as a whole, favours compounds with a hit. Of some 79,000 tested, about 15% had one in any assay. A number with no mark means an inactive call. The source made the active and inactive calls. Cut-off read from the data, not from the text of the source: active = growth inhibition above about 70%; inactive = the rest.

How the values were obtained:
[1] = NCI Yeast Anticancer Drug Screen. Data for the rad50 strain (AID 155);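 note: 0% = growth of vehicle-only cultures of the same strain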; details: S. cerevisiae rad50 strain growth inhibition; at 50.0 µM; active compounds read high
How it was run: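 Vehicle-treated cultures provide the reference for the growth inhibition reported for compound-exposed, repair-deficient yeast.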

[2] = NCI Yeast Anticancer Drug Screen. Data for the mec2-1 strain (AID 157); details: S. cerevisiae mec2-1 strain, at 50.0 µM, active compounds read high
How it was run: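 Strain: mec2-1 (DNA repair/cell cycle alteration). Compound exposure, then growth measured; inhibition expressed relative to vehicle.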

[3] = NCI Yeast Anticancer Drug Screen. Data for the sgs1 mgt1 strain (AID 161);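 note: 0% = growth of cultures given vehicle only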; details: S. cerevisiae sgs1 mgt1 strain, at 50.0 µM, active compounds read high
How it was run: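 Inhibition of yeast growth, normalised to vehicle-treated controls, is reported for a strain bearing genetic alterations in DNA damage repair.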

[4] = NCI Yeast Anticancer Drug Screen. Data for the cln2 rad14 strain (AID 165);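 note: 0% = growth equal to vehicle treated cultures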; details: S. cerevisiae cln2 rad14 strain, at 50.0 µM, active compounds read high
How it was run: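 Compounds are applied to the cln2 rad14 yeast strain, and growth is then compared with that of vehicle-treated cultures to give inhibition.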

[5] = NCI Yeast Anticancer Drug Screen. Data for the bub3 strain (AID 167); details: S. cerevisiae bub3 mutant strain, at 50.0 µM, active compounds read high
How it was run: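 Mutant yeast screening strain plus compound; vehicle-treated cultures serve as the 0% inhibition reference.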

[6] = NCI Yeast Anticancer Drug Screen. Data for the mlh1 rad18 strain (AID 175); details: S. cerevisiae mlh1 rad18 strain growth inhibition; at 50.0 µM; active compounds read high
How it was run: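 Read-out is yeast growth inhibition, calculated against vehicle-only controls. The compound was applied to a strain engineered with DNA damage repair alterations.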

Row | SMILES | growth inhibition [1] | growth inhibition [2] | growth inhibition [3] | growth inhibition [4] | growth inhibition [5] | growth inhibition [6]
1 | CCCCCCNC(=O)CCl | 6.5% | -9.85% | 15.3% | -14.6% | 7.45% | -9.15%
2 | NC(Cc1cnc[nH]1)C(=O)NC(Cc1cnc[nH]1)C(=O)O (configuration not stated) | -5.1% | 9% | -1.5% | 10.6% | 4.45% | 7.6%
3 | O=C(Cl)c1cc([N+](=O)[O-])cc([N+](=O)[O-])c1 | 48.1% | 26.1% | 45.9% | -10.2% | -1.6% | 46.6%
4 | COc1cc(C2c3cc4c(cc3OC(NNS(=O)(=O)c3ccc(C)cc3)C2C)OCO4)cc(OC)c1O (configuration not stated) | -3.5% | -7.8% | -15.8% | 0.15% | -12.5% | 1.6%
5 | COc1ccc(P2(=S)OC(C)(C)C(C)(C)O2)cc1 | -24.7% | -16.2% | -23.7% | -51.6% | -11.4% | -43%
6 | ClCCN(CCCl)c1ccc(C2=Nc3cccc4cccc(c34)N2)cc1 | 3.65% | 9.8% | 6.75% | -0.25% | -8.05% | 5.05%
7 | [O-][N+]12CCCCC1C1CC(C2)C2CCCC(c3ccccc3)N2C1 (configuration not stated) | 3.55% | -25.1% | -22.8% | -34.8% | -28% | -59.2%
8 | CC(C)[CH2][Sn]([CH2]C(C)C)([CH2]C(C)C)[C](C)(C)C | 99.3% (active) | 99.7% (active) | 99.5% (active) | 99.2% (active) | 99.4% (active) | 99.5% (active)
9 | O=[N+]([O-])c1ccc(SCl)c([N+](=O)[O-])c1 | 31.9% | 11.1% | 18.8% | 14.6% | 31.9% | 17.9%
10 | O=CC(O)C(O)C1[O][Sb][O]C1CO (configuration not stated) | 0.75% | -1.7% | -4.45% | -53.9% | -5.85% | -8.85%
11 | O=[As](O)(O)c1ccccc1Cl | 14.1% | -13.4% | -32.1% | 4.55% | 3.2% | 16.6%
12 | O=C1C(C(Nc2ccccc2)c2ccccc2)=C([O-])c2ccccc21.O=C1C(C(Nc2ccccc2)c2ccccc2)=C([O-])c2ccccc21.[Cu+2] (configuration not stated) | -12% | -1.5% | -10.2% | 10.5% | 4.75% | -0.65%
13 | Cc1ccc(OP(Oc2ccc(C)cc2)Oc2ccc(C)cc2)cc1 | 32.8% | 10.7% | -6.35% | -31.6% | 29.4% | 31.5%
14 | O=C(CF)[O][Sb]([O]C(=O)CF)([c]1ccccc1)([c]1ccccc1)[c]1ccccc1 | 9.8% | 19.9% | 23.8% | -18.6% | 16.2% | 33.8%
15 | C[CH2][Sn]1([CH2]C)[O]OC(c2ccccc2)[O]1 (configuration not stated) | 6.25% | 2.75% | 18.7% | -3.65% | 14.1% | 20.3%
16 | C/C=C1/CC(C)C(C)(O)C(=O)OCC2CCN3CCC(OC1=O)C23 (configuration not stated) | 13.5% | -1.75% | 6.8% | 8.05% | 23.1% | 18.4%
17 | CCOC(=O)C[CH2][Sn]([Cl])([Cl])[Cl] | 17.4% | 22.5% | 21.1% | 12.3% | 4.3% | 20.9%
18 | Cn1c(=S)[nH]n(CCOc2ccccc2)c1=S | -7.15% | -5.35% | -5.85% | -18.4% | 3.45% | -6.05%
19 | O=c1[nH]cc(CCl)c(=O)[nH]1 | 3.2% | -17.2% | 6.3% | 25.9% | 4.85% | -0.15%

Row | SMILES | growth inhibition [1] | growth inhibition [2] | growth inhibition [3] | growth inhibition [4] | growth inhibition [5] | growth inhibition [6]
20 | [C-]#[O+].[C-]#[O+].[Ni].c1ccc([PH+](CC[PH+](c2ccccc2)c2ccccc2)CC[PH+](c2ccccc2)c2ccccc2)cc1 | -23.4% | 0.4% | -22.4% | 3.75% | 7.6% | -10.2%
21 | CCOC(OC1=C(C#N)CCCC1)C(CC)[Se]c1ccccc1 (configuration not stated) | 62.6% | 21.3% | 50.8% | 52% | 44.1% | 57.8%
22 | COc1ccc(C(c2c(O)c3ccccc3oc2=O)c2c(O)c3ccccc3oc2=O)cc1 | -15.3% | -0.35% | -14.4% | -18.2% | 1% | -0.7%
23 | CC1(C)N=C(N)N=C(N)N1c1ccc(CCc2cccc(Cl)c2S(=O)(=O)F)c(Cl)c1 | 99.5% (active) | 99.7% (active) | 99.7% (active) | 99.3% (active) | 99% (active) | 99.5% (active)
24 | COC(=O)C(N)Cc1ccc(OC)c(N(CCCl)CCCl)c1 (configuration not stated) | 17% | -0.6% | -11.2% | 2.8% | 3% | 6.55%
25 | O=C(O)COc1ccccc1 | 10.9% and -7.6% | 9.2% and 1.65% | 5.8% and -36.2% | -16.6% and 6.7% | -10.2% and -17.4% | -13.2% and -0.15%
26 | C1N2CN3CN1CN(C2)C3.[Cu+2] | -15.4% | -9.85% | -14.7% | -8.5% | -15% | -6.9%
27 | Brc1ccc(NP(Br)(c2ccccc2)(c2ccccc2)c2ccccc2)cc1 | 52.8% | 5.6% | 58% | 11.8% | 11.9% | 20.1%
28 | CC1=CC2C(C=C1)S(=O)(=O)N1CC21c1ccccc1 (configuration not stated) | 20.9% | -31.4% | -11% | -8.3% | -20.6% | -3.9%
29 | C=CC[NH-].C=CC[NH-].CC(=O)CC(C)=O.CC(=O)CC(C)=O.[Ni+2] | -2.65% | -6.75% | -7.4% | -9.35% | -1.1% | -3.35%
30 | N#Cc1ccc(NN=O)cc1 | 15.9% | -3.15% | 10.4% | -0.2% | 25% | 28.1%
31 | O=C(O)C(O)C(O)C(O)C(O)C(O)C(O)CO (configuration not stated) | -18.1% | -6.95% | -33.4% | -73.5% | 3% | 2.95%
32 | C[C@H]1C(=O)O[C@@H]2CCN3CC=C(COC(=O)[C@](C)(O)[C@@]1(C)O)[C@H]23 | -4.7% | -4.2% | 11.9% | -2.85% | -9.6% | -44.1%
33 | CCCCCCC1C(=O)NC(=O)NC1=O | -4.25% | -15.1% | -8% | -7.75% | 2.6% | -12.3%
34 | CCCC(C)COC(=O)Cc1ccccc1 (configuration not stated) | 18.3% | 18.2% | 9.55% | -27.9% | 4.3% | 15.2%
35 | CC(Cl)(Cl)[N+](=O)[O-] | 33.7% | -22.5% | -8.05% | -60.1% | -10.2% | 21.1%
36 | O=P(O)(O)C(O)c1ccncc1 (configuration not stated) | -28% | -14.9% | -15.8% | -23.1% | -22.6% | -21.9%
37 | C[N+](C)=c1nc(N2CCc3ccccc3C2)ss1 | 27% | 37% | 26.4% | -19.4% | 12.1% | 47.7%
